Measured values published in PubChem BioAssay AID493231 (Broad Institute, 2011).
Measured potencies and affinities stand elsewhere. The source made the active and inactive calls. How the calls were made is not given here.

Target: Acyl-homoserine lactone acylase PvdQ (Pseudomonas aeruginosa (strain ATCC 15692 / DSM 22644 / CIP 104116 / JCM 14847 / LMG 12228 / 1C / PRS 101 / PAO1)) (UniProt Q9I194)
Assay: PvdQ acylase enzyme activity blockers – biochemical, fluorescence, plate reader and imaging, cherry-picks, dose response (AID 493231);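 further: more negative values mean stronger inhibition of the acylase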
Settings: purified PvdQ acylase, fluorogenic substrate; series mostly up to 10 µM

Chain of Acyl-homoserine lactone acylase PvdQ (Pseudomonas aeruginosa (strain ATCC 15692 / DSM 22644 / CIP 104116 / JCM 14847 / LMG 12228 / 1C / PRS 101 / PAO1)) (Q9I194 whole entry, looked up): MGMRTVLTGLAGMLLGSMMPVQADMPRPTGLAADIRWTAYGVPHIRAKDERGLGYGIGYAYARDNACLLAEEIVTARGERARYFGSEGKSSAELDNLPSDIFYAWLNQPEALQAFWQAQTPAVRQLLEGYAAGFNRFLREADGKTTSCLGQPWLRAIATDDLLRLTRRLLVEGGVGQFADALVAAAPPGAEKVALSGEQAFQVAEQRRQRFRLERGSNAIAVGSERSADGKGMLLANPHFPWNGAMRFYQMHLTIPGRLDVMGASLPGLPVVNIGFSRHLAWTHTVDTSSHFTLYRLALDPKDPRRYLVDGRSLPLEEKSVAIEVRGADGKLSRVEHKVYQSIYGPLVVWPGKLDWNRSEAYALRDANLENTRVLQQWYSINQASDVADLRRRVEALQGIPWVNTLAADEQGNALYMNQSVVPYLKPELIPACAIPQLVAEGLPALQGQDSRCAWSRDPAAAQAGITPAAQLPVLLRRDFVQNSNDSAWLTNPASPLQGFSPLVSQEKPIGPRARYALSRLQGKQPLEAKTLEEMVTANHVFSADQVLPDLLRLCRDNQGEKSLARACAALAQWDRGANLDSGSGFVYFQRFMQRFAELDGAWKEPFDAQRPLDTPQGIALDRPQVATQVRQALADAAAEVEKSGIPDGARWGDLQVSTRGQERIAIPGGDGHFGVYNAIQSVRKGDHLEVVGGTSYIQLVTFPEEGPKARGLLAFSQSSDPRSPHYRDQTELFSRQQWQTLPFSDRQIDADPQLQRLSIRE

outcome, inactive:
CN(CC1CCCN(CCc2ccc(F)cc2)C1)C(=O)CCC(F)(F)F (stereo not given)
O=C(O)CC1S/C(=N/N=C/C=C/c2ccccc2)NC1=O (stereo not given)
Cc1cccc2c(=O)cc(C)n(Cc3ccccc3)c12
O=C(/C=C/c1cccs1)Nc1ccncc1
NS(=O)(=O)c1ccc(N2CCOCC2)c(C(=O)NCc2cccs2)c1
O=C(N/N=C/c1cccnc1)C1CC1(c1ccccc1)c1ccccc1 (stereo not given)
CCSc1nc2cc(OC)c(OC)cc2c(=O)n1CC
CC1(OC(=O)CCc2ccccc2)C(=O)C=C2C=C(c3ccc(C#N)cc3)N(Cc3ccccc3)C=C2C1=O (stereo not given)
O=C1/C(=C/c2cccc([N+](=O)[O-])c2)Oc2cc(O)ccc21
CCOC(=O)Nc1ccc2nc(N3CCCCCC3)sc2c1
CCSc1ccc(-c2cccc([N+](=O)[O-])c2)nn1
O=C(COC(=O)/C=C/c1cccc(Br)c1)NC1CCCCCC1
O=C(COc1ccccc1)OCC(=O)c1ccc(S(=O)(=O)N2CCCCC2)cc1
CCOC(=O)c1cc(-c2cccc([N+](=O)[O-])c2)on1
CCOC(=O)CSc1nnc(-c2ccc(S(=O)(=O)N3CCC(C)CC3)cc2)o1
CCOC(=S)SCC(=O)Nc1nccs1
Cn1nnnc1SCC(=O)NCCCc1ccccc1
CN(c1ccc(C(=O)NC2CC3CCC2C3)cc1)S(C)(=O)=O (stereo not given)
CCCc1nnc(NC(=O)Cn2cnc3ccccc3c2=O)s1
CCOc1ccccc1-c1cc(-c2n[nH]c(=S)n2CC)c2ccccc2n1
